Screening data: PubChem, ICCB-Longwood Screening Facility, Harvard Medical School
Mtb hypoxia inh = reduces hypoxia-regulated biosensor signal in M. tuberculosis; fluorescence inhibition, % (test concentration not listed); M. tuberculosis hypoxia-regulated fluorescent reporter, fluorescence; AID 1159583; 300,000 tested, 0.1% active; in the data active = fluorescence inhibition mostly above about 23%, no sharp cut-off; inactive = mostly below about 17%
ugtP null kill = compounds lethal to S. aureus RN4220 ugtP deletion mutant. OD600 growth, 16 h. growth inhibition, % (concentration not given with the values). 330,000 tested, 0.54% active; in the data active = growth inhibition above about 68%
RN4220 kill = S. aureus RN4220 growth inhibition; OD600, 16 h; AID 1259311; inhibition, % (concentration not given with the values); 330,000 tested, 0.33% active; in the data active = inhibition above about 85%
Of the large screens only hits and unclear results are named; the others gave an inactive call. A selection: hits, their analogues and other compounds. The true share with any hit is near 0.68%.

O=C1C=C(c2cccc3c2sc2ccccc23)CC(c2ccc(Cl)cc2)C1 (stereo not given)	none
O=S(=O)(Nc1ccccc1O)c1ccc(-c2ccccc2)cc1	none
COc1ccc(C(O)=C2C(=O)C(=O)N(c3nc(C)c(C)s3)C2c2ccco2)cc1 (stereo not given)	none
COc1cc(OC)cc(-c2oc(=O)c3cc(OC)c(OC)cc3c2C=Cc2ccc(F)cc2)c1	none
COc1ccc(CNC(=O)C2CC=CC3CCN(Cc4ccc(Cl)c(Cl)c4)C(=O)C32)cc1 (stereo not given)	none
Oc1ccc(N=Nc2c(O)ccc3ccccc23)cc1	ugtP null kill 97.7, RN4220 kill 86.4
CCC(C)C1CN(C(C)CN2CCCC2CN2C(N)=NCC2CC(C)C)C(=N)N1CCc1ccc(Cl)c(Cl)c1 (stereo not given)	ugtP null kill 99.5, RN4220 kill 100.6 (not shown: Mtb hypoxia inh)
Cc1cc2ncn(N=Cc3cc(Br)ccc3O)c2cc1C	none
O=C(COC(=O)c1ccc([N+](=O)[O-])o1)Nc1ccc(N2CCOCC2)cc1	none (not shown: Mtb hypoxia inh)
O=C(O)CCN1C(=O)/C(=C/c2cn(-c3ccccc3)nc2-c2cccs2)SC1=S	ugtP null kill 93
COc1ccc(N2CC(C(=O)NN=Cc3cc([N+](=O)[O-])ccc3O)CC2=O)cc1 (stereo not given)	RN4220 kill 89.9
O=C1Nc2ccccc2/C1=C/C(=O)c1cccs1	ugtP null kill 94 (no result: Mtb hypoxia inh)
Cc1ccc(-c2nn(-c3ccccc3)cc2CNCc2ccccc2)cc1	ugtP null kill 96.9
COc1ccc(CN2C(CC(=O)O)c3cc(C(F)(F)F)ccc3S2(=O)=O)cc1 (stereo not given)	none
COc1ccc(Cn2ccc(=O)c(Cc3c(Cl)cccc3Cl)c2C)cc1	ugtP null kill 98, RN4220 kill 98
CCSc1nc(C2CC2)cc(-c2cccs2)c1C#N	ugtP null kill 93
COC(=O)c1ccc2[nH]c3cccc(C(=Cc4ccccc4)c4ccccc4)c3c2c1	none
CC=CC(=O)Nc1cccc(C2=NOC3(C2)CC(C(N)=O)N(C(=O)C2(C)CC2)C3)c1 (stereo not given)	none
O=[N+]([O-])c1cccc(-c2csc(NN=Cc3cccc(O)c3)n2)c1	ugtP null kill 94
CCC(C)C1CN(C(C)CN2CCCC2CN2C(N)=NCC2Cc2ccccc2)C(=N)N1CCc1ccc(Cl)c(Cl)c1 (stereo not given)	ugtP null kill 97.6, RN4220 kill 99.9 (not shown: Mtb hypoxia inh)
CC1=C(C(=O)OCc2ccc([N+](=O)[O-])cc2)N2C(=O)C(NC(=O)Cc3ccccc3)C2SC1 (stereo not given)	none
COc1cc2nc(NCC3CCCO3)n3nc(-c4cccnc4)nc3c2cc1OC (stereo not given)	none
CCCCCC[N+](C)(C)CCSSCC[N+](C)(C)CCCCCC	none
O=C(NCc1cccc(Cl)c1)c1ccc(CS(=O)Cc2ccc(Cl)cc2)o1 (stereo not given)	none
Cc1ccc(-n2c(O)c(C=NN3CCCCC3c3cccnc3)c(=O)[nH]c2=S)cc1 (stereo not given)	none
CC(C)CC(=O)NC(=S)Nc1ccc(NC(=O)c2cccs2)cc1	ugtP null kill 83 (not shown: Mtb hypoxia inh)
CN(C)[C@@H]1CCC[C@H]1OC(=O)C(c1ccccc1)c1ccccc1	none
CCCCN1C(=N)N(C(C)CN2CCCC2CN2C(N)=NCC2CC(C)C)CC1Cc1ccccc1 (stereo not given)	none
COc1ccc(C(=O)Cn2nc(CNc3ccc(Br)cc3)[n+]3c2CCCCC3)cc1	ugtP null kill 98.2, RN4220 kill 98.8 (not shown: Mtb hypoxia inh)
CCCCN1C(=N)N([C@@H](CCC)CN2CCC[C@H]2CN2C(N)=NC[C@H]2C(C)C)C[C@H]1[C@H](C)CC	none
CC(C)CC1CN=C(N)N1CC1CCCN1CC(C)N1CC(Cc2ccccc2)N(CCc2ccc(Cl)c(Cl)c2)C1=N (stereo not given)	Mtb hypoxia inh 91.5, ugtP null kill 100.5, RN4220 kill 100.8
O=c1c2ccccc2nc(SCc2cccc(F)c2)n1-c1cccc(S(=O)(=O)N2CCCC2)c1	ugtP null kill 93.7, RN4220 kill 96.6
COc1cc(C=NNC(=O)c2ccccc2F)ccc1Oc1ccc([N+](=O)[O-])cn1	none
NC(=O)COc1cccc(C=NNC(=O)c2ccc(-n3cccc3)cc2)c1	none
CN(C)CCOc1nc(-c2ccccc2)nc2c1oc1ccccc12	Mtb hypoxia inh 40.5
Cn1nc(C(=O)OCC(=O)NCCc2ccccc2)c2ccccc2c1=O	none
O=c1[nH]c2ccc(Br)cc2c(-c2ccccc2)c1N1CCOCC1	none
CC1C/C(=C/c2ccco2)C(=O)/C(=C/c2ccco2)C1 (stereo not given)	none
CC1(C)C=Cc2c(c3c(c4c(=O)c(-c5ccc(O)cc5)coc24)OC(C)(C)CC3)O1	none (no result: Mtb hypoxia inh)
Cc1ccc(-c2cc(-c3ccccc3)cc(-c3ccccc3)[n+]2-c2ccccc2)cc1	ugtP null kill 97.8, RN4220 kill 93.7 (not shown: Mtb hypoxia inh)
CCCCN1C(N)=NCC1Cc1ccccc1 (stereo not given)	none
CCN1C(=O)C2C(c3ccc(C)cc3)N3C(=O)N(c4cccc(C)c4)C(=O)[C@@]3(Cc3ccccc3)C2C1=O (stereo not given in full)	none
CC(C)C[C@@H]1CN=C(N)N1C[C@@H]1CCCN1C[C@@H](C(C)C)N1C[C@@H](Cc2ccccc2)N(CCc2ccc(Cl)c(Cl)c2)C1=N	ugtP null kill 99.8, RN4220 kill 99.4
Cc1ccccc1-n1c(O)c(C=Nc2nccs2)c(=O)[nH]c1=O	none
CCN(CC)CC1CN(N=Cc2ccc([N+](=O)[O-])o2)C(=O)O1 (stereo not given)	none
COc1ccc(Nc2nc(-c3cccs3)nc3ccccc23)cc1	ugtP null kill 95.4
